Measured values from PubChem BioAssay (NCI).
The panel holds about 79,000 compounds, 15% with a hit somewhere; the sample as a whole holds those more often. Unmarked numbers belong to inactive results. Cut-off read from the data, not from the text of the source: active = growth inhibition above about 70%; inactive = the rest.

Experiment: NCI Yeast Anticancer Drug Screen. Data for the sgs1 mgt1 strain (AID 161);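 note: 0% = growth of cultures given vehicle only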
Conditions: S. cerevisiae sgs1 mgt1 strain, at 50.0 µM, stronger effect = higher value
Method in brief: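 Compounds are added to genetically altered yeast, and growth is compared with cultures given vehicle alone to give percent inhibition.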

Row | SMILES | growth inhibition [%]
1 | CN(C)Cc1ccccc1O | -3.6
2 | CC(=O)c1cc(Cl)ccc1OCC(O)CNc1ccc(Cl)cc1C(=O)c1ccccc1 (stereo not given) | 10.3
3 | O=C1C(CN2CCCCC2)CCC1CN1CCCCC1 (stereo not given) | 30.8
4 | CCC(=O)NC(C(=O)O)C(C)(C)S (stereo not given) | 0.1
5 | C[N+]1(C)CCCC(CO)(c2ccccc2)CC1 (stereo not given) | 3.3
6 | O=c1c(Br)c(-c2ccccc2)[nH]c2ccccc12 | -32.5
7 | N#Cc1cc2ccccc2n(Cc2ccccc2)c1=O | -9.4
8 | COC(=O)CCNC(=O)OCc1ccccc1 | -16.7
9 | CCN(CC)CCn1cnc(C#N)c1N | -1.35
10 | O=C1CCC(c2ccccc2)(C2CCN(Cc3ccc(F)cc3)CC2)C(=O)N1 (stereo not given) | -5.85
11 | CCOP(=O)(OCC)c1c(C(=O)OC)cc(=O)[nH]c1-c1ccc(C)cc1 | 40
12 | O=C(O)[Si](c1ccccc1)(c1ccccc1)c1ccccc1 | 39.6
13 | CC1CCc2cc(Br)ccc2N1N (stereo not given) | -5.35
14 | CC(=O)Nc1[nH]ncc1C#N | -0.2
15 | CC1(c2cccc(N)c2)OCCO1 | 7.35
16 | [S-]c1n[n+](-c2ccccc2)c(-c2ccc(Cl)cc2)s1 | 7.75
17 | CNC(=O)OCc1c(COC(=O)NC)c(C)n(-c2ccc(F)cc2)c1C | 4.55
18 | CN(C)CCN(C)CCN(C)CCN(C)C | 11.8
19 | COC(=N)c1nnn(-c2ccccc2)n1 | -5.05
20 | COc1ccc(NC(=O)Oc2ccccc2-c2ccccc2)cc1 | -1.7

Row | SMILES | growth inhibition [%]
21 | CC1=CC(C)(C)NC(=S)N1c1ccc(O)cc1 | 11.3
22 | CCCCCNC(=O)CCC | 25.6
23 | CCOC(=O)c1[nH]c(CC(=O)O)c(C(=O)OC)c1C | 19.1
24 | COC(=O)C1=C(C(=O)OC)SC(=CC#CC=C2SC(C(=O)OC)=C(C(=O)OC)S2)S1 | 9.45
25 | [O-]c1csc2n(-c3ccccc3)c3ccccc3[n+]12 | 1.85
26 | COC1CC(OC2CCC3(C)C(=CCC4C3C(OC(C)=O)C(OC(=O)CC(C)C)C3(C)C(C(C)=O)CCC43O)C2)OC(C)C1OC1CC(OC)C(OC2CC(OC)C(OC3OC(C)C(O)C(OC)C3O)C(C)O2)C(C)O1 (stereo not given) | 21.4
27 | O=C(CNC(=O)c1ccccc1)NCS(=O)(=O)O | 19
28 | CC1CC(N2CSC(=S)N(C3CC(C)CC(C)(C)C3)C2)CC(C)(C)C1 (stereo not given) | -4.55
29 | COC(=O)c1cc(Cl)c(C(=O)OC)cc1Cl | 3.85
30 | Cc1ccc(SSCC(O)C(O)CSSc2ccc(C)cc2)cc1 (stereo not given) | -30.6
31 | CCOC(=O)/C(C#N)=C/c1ccc([N+](=O)[O-])cc1 | 14.5
32 | CCC/C=C1\CCC(CN(C)C)C1=O (stereo not given) | 18.6
33 | OC1(c2ccc(-c3ccccc3)cc2)c2ccccc2-c2ccccc2C1(O)c1ccc(-c2ccccc2)cc1 (stereo not given) | -2.2
34 | CC(=O)Nc1ccc(I)cc1 | 15.2
35 | N#CC1=C(O)NC(O)=C(C#N)C12C(=O)Nc1ccccc12 | 2.05
36 | NC1=C(O)/C(=N/NS(=O)(=O)c2ccccc2)C(c2cccc(Cl)c2)O1 (stereo not given) | 48.5
37 | CN(N=O)C(N)=NC(=O)c1ccccc1 | 20.9
38 | NC(=O)NCc1ccc(CNC(N)=O)cc1 | -2.9
39 | COc1cccc2c1CCC(=O)C2C (stereo not given) | 14.3
40 | C/C(=N/NC(N)=O)C1CCC(C)CC1 (stereo not given) | 21.9

Experiment: NCI Yeast Anticancer Drug Screen. Data for the cln2 rad14 strain (AID 165);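 note: 0% = growth equal to vehicle treated cultures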
Conditions: S. cerevisiae cln2 rad14 strain, at 50.0 µM, stronger effect = higher value
Method in brief: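 Yeast strain cln2 rad14, bearing defects in cell cycle control and DNA repair, serves as the test system; values reflect growth inhibition compared with vehicle.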

Row | SMILES | growth inhibition [%]
41 | CN(C)Cc1ccccc1O | -17.6
42 | CC(=O)c1cc(Cl)ccc1OCC(O)CNc1ccc(Cl)cc1C(=O)c1ccccc1 (stereo not given) | 34
43 | O=C1C(CN2CCCCC2)CCC1CN1CCCCC1 (stereo not given) | 9.95
44 | CCC(=O)NC(C(=O)O)C(C)(C)S (stereo not given) | 5.9
45 | C[N+]1(C)CCCC(CO)(c2ccccc2)CC1 (stereo not given) | -15.5
46 | O=c1c(Br)c(-c2ccccc2)[nH]c2ccccc12 | 0.9
47 | N#Cc1cc2ccccc2n(Cc2ccccc2)c1=O | 7.85
48 | COC(=O)CCNC(=O)OCc1ccccc1 | 26.6
49 | CCN(CC)CCn1cnc(C#N)c1N | -27.6
50 | O=C1CCC(c2ccccc2)(C2CCN(Cc3ccc(F)cc3)CC2)C(=O)N1 (stereo not given) | -14.8
51 | CCOP(=O)(OCC)c1c(C(=O)OC)cc(=O)[nH]c1-c1ccc(C)cc1 | 25.2
52 | O=C(O)[Si](c1ccccc1)(c1ccccc1)c1ccccc1 | 4.8
53 | CC1CCc2cc(Br)ccc2N1N (stereo not given) | 9.8
54 | CC(=O)Nc1[nH]ncc1C#N | -12.4
55 | CC1(c2cccc(N)c2)OCCO1 | -7.9
56 | [S-]c1n[n+](-c2ccccc2)c(-c2ccc(Cl)cc2)s1 | -3.65
57 | CNC(=O)OCc1c(COC(=O)NC)c(C)n(-c2ccc(F)cc2)c1C | 0.5
58 | CN(C)CCN(C)CCN(C)CCN(C)C | -6.75
59 | COC(=N)c1nnn(-c2ccccc2)n1 | -16.1
60 | COc1ccc(NC(=O)Oc2ccccc2-c2ccccc2)cc1 | -18.1

Row | SMILES | growth inhibition [%]
61 | CC1=CC(C)(C)NC(=S)N1c1ccc(O)cc1 | -24.8
62 | CCCCCNC(=O)CCC | 5.6
63 | CCOC(=O)c1[nH]c(CC(=O)O)c(C(=O)OC)c1C | -3.5
64 | COC(=O)C1=C(C(=O)OC)SC(=CC#CC=C2SC(C(=O)OC)=C(C(=O)OC)S2)S1 | -59.7
65 | [O-]c1csc2n(-c3ccccc3)c3ccccc3[n+]12 | 28.4
66 | COC1CC(OC2CCC3(C)C(=CCC4C3C(OC(C)=O)C(OC(=O)CC(C)C)C3(C)C(C(C)=O)CCC43O)C2)OC(C)C1OC1CC(OC)C(OC2CC(OC)C(OC3OC(C)C(O)C(OC)C3O)C(C)O2)C(C)O1 (stereo not given) | 16.9
67 | O=C(CNC(=O)c1ccccc1)NCS(=O)(=O)O | 14.7
68 | CC1CC(N2CSC(=S)N(C3CC(C)CC(C)(C)C3)C2)CC(C)(C)C1 (stereo not given) | 9.5
69 | COC(=O)c1cc(Cl)c(C(=O)OC)cc1Cl | 0.6
70 | Cc1ccc(SSCC(O)C(O)CSSc2ccc(C)cc2)cc1 (stereo not given) | 21.8
71 | CCOC(=O)/C(C#N)=C/c1ccc([N+](=O)[O-])cc1 | -5.6
72 | CCC/C=C1\CCC(CN(C)C)C1=O (stereo not given) | -1.4
73 | OC1(c2ccc(-c3ccccc3)cc2)c2ccccc2-c2ccccc2C1(O)c1ccc(-c2ccccc2)cc1 (stereo not given) | 2
74 | CC(=O)Nc1ccc(I)cc1 | -0.8
75 | N#CC1=C(O)NC(O)=C(C#N)C12C(=O)Nc1ccccc12 | 3.15
76 | NC1=C(O)/C(=N/NS(=O)(=O)c2ccccc2)C(c2cccc(Cl)c2)O1 (stereo not given) | 13.8
77 | CN(N=O)C(N)=NC(=O)c1ccccc1 | -20.6
78 | NC(=O)NCc1ccc(CNC(N)=O)cc1 | -61.5
79 | COc1cccc2c1CCC(=O)C2C (stereo not given) | -5.45
80 | C/C(=N/NC(N)=O)C1CCC(C)CC1 (stereo not given) | 12.3
